According to paper PMC13494018:
Values without a mark were called inactive. No rule for the calls is given here.

Target: VTCN1, Q7Z7D3
Sequence (Q7Z7D3 whole entry): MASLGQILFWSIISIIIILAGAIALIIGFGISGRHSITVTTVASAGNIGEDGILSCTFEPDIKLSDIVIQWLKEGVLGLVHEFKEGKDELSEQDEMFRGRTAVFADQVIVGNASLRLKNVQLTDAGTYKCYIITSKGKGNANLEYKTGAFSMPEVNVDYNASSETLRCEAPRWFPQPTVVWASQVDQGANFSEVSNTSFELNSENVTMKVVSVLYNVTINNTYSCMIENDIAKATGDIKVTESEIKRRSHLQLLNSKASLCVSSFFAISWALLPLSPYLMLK

B1: design_605_6ebdab39-eaab-4492-afcb-164e20c3b25e_1054_dldesign_0_cycle1_af2pred (protein)
chain: DVTEKAKKAAEEALKADAETAAKLLSEAAKLAVEAGDSEGMHIIRQAISEMDFAGKKEGAAKARAAAAAAVRARQAALAA
- binding in a display sort: not found

B2: design_605_6ebdab39-eaab-4492-afcb-164e20c3b25e_565_dldesign_0_cycle1_af2pred (protein)
chain: AVEKTIAELLKAASAAIIELFDDPEKGRAKLAEVLAKAEAAAKAASPKDAAKIQAALDEMKKRGEAAIKRVEEDEKIAK
- binding in a display sort: not found

B3: design_605_6ebdab39-eaab-4492-afcb-164e20c3b25e_1133_dldesign_0_cycle1_af2pred (protein)
chain: NAAEIAAAKAALAEARAAFEAAGAALVAADPSYAPQVAKALARIDKLEADGKANPALAAEYYQLATDIAEDQAANAKKLLAAIT
- binding in a display sort: not found

B4: design_605_6ebdab39-eaab-4492-afcb-164e20c3b25e_593_dldesign_0_cycle1_af2pred (protein)
chain: EVEAKASEVAARARQVIAEAEYLERRAKKEGDKEKEKKAKEAKELAEKALELIKKGGLEGVEKAEKLVEEAEKLLEE
- binding in a display sort: not found

B5: design_605_6ebdab39-eaab-4492-afcb-164e20c3b25e_883_dldesign_0_cycle1_af2pred (protein)
chain: DAEIQAILEQAKKALKAAKESLEKGKKYEEEGKKNLAEAYYEHAIHNAEQAIKLAEQNIAAGGKPEEAQKIKDEAKKVKEEAKG
- binding in a display sort: not found

B6: design_605_6ebdab39-eaab-4492-afcb-164e20c3b25e_1459_dldesign_0_cycle1_af2pred (protein)
chain: AAEEARKKKLEEFAKKAKEAAKKFSPEYAKKAKEAAKLYEQGKTATPAEAAALAQKARQLLAEAEYEDKK
- binding in a display sort: not found

B7: design_605_6ebdab39-eaab-4492-afcb-164e20c3b25e_737_dldesign_0_cycle1_af2pred (protein)
chain: MEELKEQIKEIKEKAEEILKNKETASLGILAESNAEDAEKLLKAGEADPSTKEKNVAEAKKFLKAAKEYAEKGLELMKKLK
- binding in a display sort: not found

B8: design_605_6ebdab39-eaab-4492-afcb-164e20c3b25e_661_dldesign_0_cycle1_af2pred (protein)
chain: MEEFEKLVKEAEKLIKKALESKDKEERKKLVEEAKEVLKKAQKLGKELAAKSTPEEAKEIVEKMHELHEKLAEAKQKAS
- binding in a display sort: not found

B9: design_605_6ebdab39-eaab-4492-afcb-164e20c3b25e_178_dldesign_0_cycle1_af2pred (protein)
chain: MSEEIKKKAEEIVEEALKKAEAAPTVEEAQAILDEALDKAVSLGKTIEEKKYAADLVSKARKKLREVWKAR
- binding in a display sort: not found

B10: design_605_6ebdab39-eaab-4492-afcb-164e20c3b25e_1481_dldesign_0_cycle1_af2pred (protein)
chain: SEVEEAIKKIKDTAAKATAAAIAAAAVDPTLGANVAADGQAKLTELAWEYSKKYPEHKEEIEKTRKEERKAMRDAVGAAIAAVA
- binding in a display sort: not found

B11: design_605_6ebdab39-eaab-4492-afcb-164e20c3b25e_1027_dldesign_0_cycle1_af2pred (protein)
chain: ALEEAKKKIEEAEKRASKRLDEVAAKVSPEEAKKLEEAKKELKEKTEKAKKLSPEEAIKLAAEAAAKAYEAAAEARAKE
- binding in a display sort: not found

B12: design_605_6ebdab39-eaab-4492-afcb-164e20c3b25e_445_dldesign_0_cycle1_af2pred (protein)
chain: AKEKALIDLQIAEQMAEAAKEGYAGTAAAKRAAKAAKRAIKLDPSLAEEAVKIMKELAKAAAKQDPEAGKVAAKELKEVEKEAKKVKE
- binding in a display sort: not found

B13: design_605_6ebdab39-eaab-4492-afcb-164e20c3b25e_648_dldesign_0_cycle1_af2pred (protein)
chain: AEAEELKKKASQYLMEAFDTGSEEELKKAIEYAEKAAEAASEEEGKKILEEKEKMKKGFERFLKAYKEAQKKAEE
- binding in a display sort: not found

B14: design_605_6ebdab39-eaab-4492-afcb-164e20c3b25e_558_dldesign_0_cycle1_af2pred (protein)
chain: EEEKKLVELLHEAQELAAEAEFYSKKDKEKSKEYIEKATKKIEEAAKLAGFEPIKAKNVEDLKEVLKEAIKKASERIKERKA
- binding in a display sort: not found

B15: design_605_6ebdab39-eaab-4492-afcb-164e20c3b25e_1026_dldesign_0_cycle1_af2pred (protein)
chain: AEKEETEEKAKEVLKKAEEAAEKILKKDPKKAQEVYRIIFLGESKRLAGDYEEALKLYEEALKKAEELNKEL
- binding in a display sort: not found

B16: design_605_6ebdab39-eaab-4492-afcb-164e20c3b25e_258_dldesign_0_cycle1_af2pred (protein)
chain: KAKELSKIVHEGFQAAKELELLAKKDPRMKPAAEEAEKLRKKAVEAAKAGDYEKAAEYAKKLKELAEKALKEYE
- binding in a display sort: not found

B17: design_605_6ebdab39-eaab-4492-afcb-164e20c3b25e_1042_dldesign_0_cycle1_af2pred (protein)
chain: ELEKLAKKAEDAAAVLKNSKARAHALSAALQLEAGNKELAKKSATAAAAVLDANPDITPEEEKARDALKEIADWLA
- binding in a display sort: not found

B18: design_605_6ebdab39-eaab-4492-afcb-164e20c3b25e_778_dldesign_0_cycle1_af2pred (protein)
chain: EVKELIKKAKELIEKAEKLTKSGEKLEEGEKAAEEAKKVVEEAKKVAKDSTPEEKFAVAEALAELRNVEREIKKAKEEK
- binding in a display sort: not found

B19: design_605_6ebdab39-eaab-4492-afcb-164e20c3b25e_1493_dldesign_0_cycle1_af2pred (protein)
chain: TIEKNVALAEKLAERAKEVAKKAAADPNKKEAAKLAKKAAELAKEAAALAKEGKIAEGAKKMHEARELLAEAEHLLRK
- binding in a display sort: not found

B20: design_605_6ebdab39-eaab-4492-afcb-164e20c3b25e_494_dldesign_0_cycle1_af2pred (protein)
chain: AEALEKGKAASAALDANIATGFATAEKTGDKAAAGAAAVAATAEAGAAIGPEAAEKGRRVMTSIFDGYVKA
- binding in a display sort: not found

B21: design_605_6ebdab39-eaab-4492-afcb-164e20c3b25e_1408_dldesign_0_cycle1_af2pred (protein)
chain: AEEEEKIKKKAKEIVDTIVKAAKEGLEKARKTAAELAKKYGMKTEDAALVRSLAVKTAKEGGKYYEDAVEAAVEGIKE
- binding in a display sort: not found

B22: design_605_6ebdab39-eaab-4492-afcb-164e20c3b25e_904_dldesign_0_cycle1_af2pred (protein)
chain: AEAEKKAKEGKEKMEAGKKKLAEAKKTGSAELAKEAAKLFKEAGKLFAAVPEQQANAAEAAKLAHEAYELAAEARAK
- binding in a display sort: not found

B23: design_605_6ebdab39-eaab-4492-afcb-164e20c3b25e_799_dldesign_0_cycle1_af2pred (protein)
chain: GEKEKLKKEAEELEKKAKELEKKAEEKFKKNIKKGSKALSYVEQAKNAAKVAKKYAEEGKVEEAKKALEKAKEYLKKAKEYVEE
- binding in a display sort: not found

B24: design_605_6ebdab39-eaab-4492-afcb-164e20c3b25e_858_dldesign_0_cycle1_af2pred (protein)
chain: ALEEFKKLLQKLIDLTAAVPEAAKAREELENGTPREALKAAIKAAKAKAAADPSVAPELEKLVHELSQAAAEAELELKK
- binding in a display sort: not found

B25: design_605_6ebdab39-eaab-4492-afcb-164e20c3b25e_768_dldesign_0_cycle1_af2pred (protein)
chain: DIAKLAEKAAKALKKAAEEGLEALAKAAALVQEARAEAKFKGLKEVAELLEKALKLAREAGKTEDEEERKALAEKAAKYAEEAAKKAK
- binding in a display sort: not found

B26: design_605_6ebdab39-eaab-4492-afcb-164e20c3b25e_1473_dldesign_0_cycle1_af2pred (protein)
chain: AKEILDAQMKILDAANEAEKVDPELGKEIREKYKKVAEEGKKLSPEEALKALKAMAEEAEKKAKEAKKEAEKKKLE
- binding in a display sort: not found

B27: design_605_6ebdab39-eaab-4492-afcb-164e20c3b25e_758_dldesign_0_cycle1_af2pred (protein)
chain: SEYFKEAVDVASKIVRAYHALAAVFPETAAQLEADGDAKVDKVMAAAELAEKDPEKGKAELEKQKAEAEKIKAEADKAAAAAR
- binding in a display sort: not found

B28: design_605_6ebdab39-eaab-4492-afcb-164e20c3b25e_689_dldesign_0_cycle1_af2pred (protein)
chain: GAAQEEADKALEKAGKILKEAEKLAKEAAKIGTEEEAKELEELIKKAKELLEKGKASTPEEKKKLAVEAAEYAHEARALAKHILASK
- binding in a display sort: not found

B29: design_605_6ebdab39-eaab-4492-afcb-164e20c3b25e_165_dldesign_0_cycle1_af2pred (protein)
chain: AAAAEAAAKEAAAKLAIAEARALIRAGRANPKFGVELALEGAKIAREAAKKNPAMKEELEKTAKEAEKEAKKLA
- binding in a display sort: not found

B30: design_605_6ebdab39-eaab-4492-afcb-164e20c3b25e_390_dldesign_0_cycle1_af2pred (protein)
chain: KEEKVEEVKKKMEESSLAEAVFIGIEAVMEFTKDAPEYMRKIVKAGRKGGEEGDEEKAKKEMAEIVKKAAE
- binding in a display sort: not found

B31: design_605_6ebdab39-eaab-4492-afcb-164e20c3b25e_437_dldesign_0_cycle1_af2pred (protein)
chain: MKEEAEEAKKRAEAIKKAAKEDPDKAAALIAKGFASPLAAAVKAAPPETRAEAAAQAAKVATRILENEARSYERTAN
- binding in a display sort: not found

B32: design_605_6ebdab39-eaab-4492-afcb-164e20c3b25e_1415_dldesign_0_cycle1_af2pred (protein)
chain: AAKLEAKMKAMDMAVEAGEADAEDEEKGKEKLEELKKMVEEIAKEIGEEAGESAWRIAMDVYEHTVKMKK
- binding in a display sort: not found

B33: design_605_6ebdab39-eaab-4492-afcb-164e20c3b25e_250_dldesign_0_cycle1_af2pred (protein)
chain: AAAAAAARLAAGLAAAAKFVEEATKKAREIAAKKTPEESAKAKAEVEEYEAMARDALAMGNAAGARSIARLALEKVS
- binding in a display sort: not found

B34: design_605_6ebdab39-eaab-4492-afcb-164e20c3b25e_1234_dldesign_0_cycle1_af2pred (protein)
chain: SGVKETAIEVAEDAKKAAEEAEKLAKEKPEFAKELKKVAEKAKKAAKKALEGAKKSEEEARKATAEAATALALAENVIDTVKLA
- binding in a display sort: not found

B35: design_605_6ebdab39-eaab-4492-afcb-164e20c3b25e_707_dldesign_0_cycle1_af2pred (protein)
chain: MKKQAIELAEEAKELMEKEGATPEAVALASSALRTAGFPRELAEEVREAYKKDKEEGEKKLKEAVKLVLERAKKK
- binding in a display sort: not found

B36: design_605_6ebdab39-eaab-4492-afcb-164e20c3b25e_729_dldesign_0_cycle1_af2pred (protein)
chain: SSSKETSEFNRELQKRARAAGEELEKKSKNPEAGKEAKKLLSNGLMESFDKSSKEEAKAALDKAIAEAKKHVEEAS
- binding in a display sort: not found

B37: design_605_6ebdab39-eaab-4492-afcb-164e20c3b25e_1516_dldesign_0_cycle1_af2pred (protein)
chain: EKEKEAKEIIEKARKALKEARKKLKAKGATPEQAKKMQEARELAAEADYLAKKDPKKGKEIAEKAIELAKKAAE
- binding in a display sort: not found

B38: design_605_6ebdab39-eaab-4492-afcb-164e20c3b25e_501_dldesign_0_cycle1_af2pred (protein)
chain: AAAEEAAKKALKELKEEAKKLVEEAKKSNAEEAKKKRKEVVELGKEYAEKAAASPEVQKEIAKVVHEAQEELAEAAFEHSRKEKE
- binding in a display sort: not found
